In article PMC12529666, “Dysregulation of AGO2-miRNA dynamics underlies the AGO2-associated Lessel–Kreienkamp syndrome” one finds binding signal data, which are given here for ten molecules.

Changes are numbered by the printed parent chain.

To fix the notation:
B1: GCATTCCA (ssRNA)
RNA 1: GAGUUCUACAGUCCGACGAUCCCAACGCAUUCCACACCUGGAAUUCUCGGGUGCCAA
RNA 2: UGGAGUGUGACAAUGGUGUUUG
DNA 1: GATCGTCGGACTGTAGAACTC
DNA 2: TTGGCACCCGAGAATTCCA
modifications: constant regions annealed to DNA blockers; guide miR-122 5' phosphate
B2: ACATCCCA (ssRNA)
RNA 1: B1 RNA 1 with G27A, U31C
RNA 2: UGGAGUGUGACAAUGGUGUUUG
DNA 1: GATCGTCGGACTGTAGAACTC
DNA 2: TTGGCACCCGAGAATTCCA
modifications: constant regions annealed to DNA blockers; guide miR-122 5' phosphate
B3: GTATTCCA (ssRNA)
RNA 1: B1 RNA 1 with C28U
RNA 2: UGGAGUGUGACAAUGGUGUUUG
DNA 1: GATCGTCGGACTGTAGAACTC
DNA 2: TTGGCACCCGAGAATTCCA
modifications: constant regions annealed to DNA blockers; guide miR-122 5' phosphate
B4: ACGTCTCA (ssRNA)
RNA 1: B1 RNA 1 with G27A, A29G, U31C, C32U
RNA 2: UGGAGUGUGACAAUGGUGUUUG
DNA 1: GATCGTCGGACTGTAGAACTC
DNA 2: TTGGCACCCGAGAATTCCA
modifications: constant regions annealed to DNA blockers; guide miR-122 5' phosphate
B5: ATACTTCA (ssRNA)
RNA 1: B1 RNA 1 with G27A, C28U, U30C, C32U
RNA 2: UGGAGUGUGACAAUGGUGUUUG
DNA 1: GATCGTCGGACTGTAGAACTC
DNA 2: TTGGCACCCGAGAATTCCA
modifications: constant regions annealed to DNA blockers; guide miR-122 5' phosphate
B6: GCACCCCA (ssRNA)
RNA 1: B1 RNA 1 with U30C, U31C
RNA 2: UGGAGUGUGACAAUGGUGUUUG
DNA 1: GATCGTCGGACTGTAGAACTC
DNA 2: TTGGCACCCGAGAATTCCA
modifications: constant regions annealed to DNA blockers; guide miR-122 5' phosphate
B7: GCACTCTA (ssRNA)
RNA 1: B1 RNA 1 with U30C, C33U
RNA 2: UGGAGUGUGACAAUGGUGUUUG
DNA 1: GATCGTCGGACTGTAGAACTC
DNA 2: TTGGCACCCGAGAATTCCA
modifications: constant regions annealed to DNA blockers; guide miR-122 5' phosphate
B8: ATATCTCA (ssRNA)
RNA 1: B1 RNA 1 with G27A, C28U, U31C, C32U
RNA 2: UGGAGUGUGACAAUGGUGUUUG
DNA 1: GATCGTCGGACTGTAGAACTC
DNA 2: TTGGCACCCGAGAATTCCA
modifications: constant regions annealed to DNA blockers; guide miR-122 5' phosphate
B9: ACATTTCA (ssRNA)
RNA 1: B1 RNA 1 with G27A, C32U
RNA 2: UGGAGUGUGACAAUGGUGUUUG
DNA 1: GATCGTCGGACTGTAGAACTC
DNA 2: TTGGCACCCGAGAATTCCA
modifications: constant regions annealed to DNA blockers; guide miR-122 5' phosphate
B10: GCATTTCA (ssRNA)
RNA 1: B1 RNA 1 with C32U
RNA 2: UGGAGUGUGACAAUGGUGUUUG
DNA 1: GATCGTCGGACTGTAGAACTC
DNA 2: TTGGCACCCGAGAATTCCA
modifications: constant regions annealed to DNA blockers; guide miR-122 5' phosphate

Sequence of AGO2 F182del (Q9UKV8 other isoform, or with tags, fused parts or gaps S387D;S824A;S828D;S831D;S834A;del182-182): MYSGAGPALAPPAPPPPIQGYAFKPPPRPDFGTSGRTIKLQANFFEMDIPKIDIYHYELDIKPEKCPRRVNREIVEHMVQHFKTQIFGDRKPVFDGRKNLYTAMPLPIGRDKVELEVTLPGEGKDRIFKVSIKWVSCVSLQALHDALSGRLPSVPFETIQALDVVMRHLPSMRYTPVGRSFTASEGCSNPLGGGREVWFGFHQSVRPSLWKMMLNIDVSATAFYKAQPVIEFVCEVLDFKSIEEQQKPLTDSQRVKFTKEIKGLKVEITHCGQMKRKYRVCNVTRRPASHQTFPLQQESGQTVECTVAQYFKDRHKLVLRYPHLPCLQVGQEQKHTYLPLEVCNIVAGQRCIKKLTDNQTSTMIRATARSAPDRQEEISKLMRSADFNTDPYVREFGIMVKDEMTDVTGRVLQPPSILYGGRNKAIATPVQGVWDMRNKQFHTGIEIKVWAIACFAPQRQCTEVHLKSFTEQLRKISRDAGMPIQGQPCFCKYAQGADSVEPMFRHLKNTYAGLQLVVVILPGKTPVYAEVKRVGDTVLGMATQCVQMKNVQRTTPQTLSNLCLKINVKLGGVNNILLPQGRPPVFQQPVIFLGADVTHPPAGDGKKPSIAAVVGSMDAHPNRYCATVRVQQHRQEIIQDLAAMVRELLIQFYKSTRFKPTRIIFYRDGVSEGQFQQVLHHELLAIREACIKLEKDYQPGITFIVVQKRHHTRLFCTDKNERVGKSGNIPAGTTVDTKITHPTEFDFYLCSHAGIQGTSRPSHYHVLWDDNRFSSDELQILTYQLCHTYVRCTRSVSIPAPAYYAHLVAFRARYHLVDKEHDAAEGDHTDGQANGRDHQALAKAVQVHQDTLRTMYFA
Sequence of AGO2 T357M (Q9UKV8 whole entry T357M/S387D/S824A/S828D/S831D/S834A): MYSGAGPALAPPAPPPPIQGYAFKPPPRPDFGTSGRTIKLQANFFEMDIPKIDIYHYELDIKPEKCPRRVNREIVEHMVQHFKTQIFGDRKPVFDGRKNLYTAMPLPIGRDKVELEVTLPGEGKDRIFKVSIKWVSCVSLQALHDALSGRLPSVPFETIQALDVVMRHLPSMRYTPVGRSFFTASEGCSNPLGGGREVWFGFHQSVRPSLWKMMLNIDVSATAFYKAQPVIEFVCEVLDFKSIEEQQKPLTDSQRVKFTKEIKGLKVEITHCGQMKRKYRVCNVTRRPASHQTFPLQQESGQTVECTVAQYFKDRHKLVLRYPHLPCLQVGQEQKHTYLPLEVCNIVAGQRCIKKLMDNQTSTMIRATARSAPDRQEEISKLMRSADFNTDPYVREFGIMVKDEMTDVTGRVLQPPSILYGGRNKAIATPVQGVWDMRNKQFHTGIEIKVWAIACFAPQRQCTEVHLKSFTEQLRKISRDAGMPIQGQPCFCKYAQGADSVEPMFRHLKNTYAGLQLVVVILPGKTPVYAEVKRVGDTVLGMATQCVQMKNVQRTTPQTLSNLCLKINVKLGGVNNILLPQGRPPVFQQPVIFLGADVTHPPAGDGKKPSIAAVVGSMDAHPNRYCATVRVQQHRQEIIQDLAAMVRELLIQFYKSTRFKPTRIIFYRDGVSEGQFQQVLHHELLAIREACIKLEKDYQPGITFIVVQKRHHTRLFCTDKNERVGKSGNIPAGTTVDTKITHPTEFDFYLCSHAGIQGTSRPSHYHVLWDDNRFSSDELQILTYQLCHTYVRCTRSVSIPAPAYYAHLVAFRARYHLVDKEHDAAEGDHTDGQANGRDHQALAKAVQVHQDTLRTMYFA
Sequence of AGO2 L192P (Q9UKV8 whole entry L192P/S387D/S824A/S828D/S831D/S834A): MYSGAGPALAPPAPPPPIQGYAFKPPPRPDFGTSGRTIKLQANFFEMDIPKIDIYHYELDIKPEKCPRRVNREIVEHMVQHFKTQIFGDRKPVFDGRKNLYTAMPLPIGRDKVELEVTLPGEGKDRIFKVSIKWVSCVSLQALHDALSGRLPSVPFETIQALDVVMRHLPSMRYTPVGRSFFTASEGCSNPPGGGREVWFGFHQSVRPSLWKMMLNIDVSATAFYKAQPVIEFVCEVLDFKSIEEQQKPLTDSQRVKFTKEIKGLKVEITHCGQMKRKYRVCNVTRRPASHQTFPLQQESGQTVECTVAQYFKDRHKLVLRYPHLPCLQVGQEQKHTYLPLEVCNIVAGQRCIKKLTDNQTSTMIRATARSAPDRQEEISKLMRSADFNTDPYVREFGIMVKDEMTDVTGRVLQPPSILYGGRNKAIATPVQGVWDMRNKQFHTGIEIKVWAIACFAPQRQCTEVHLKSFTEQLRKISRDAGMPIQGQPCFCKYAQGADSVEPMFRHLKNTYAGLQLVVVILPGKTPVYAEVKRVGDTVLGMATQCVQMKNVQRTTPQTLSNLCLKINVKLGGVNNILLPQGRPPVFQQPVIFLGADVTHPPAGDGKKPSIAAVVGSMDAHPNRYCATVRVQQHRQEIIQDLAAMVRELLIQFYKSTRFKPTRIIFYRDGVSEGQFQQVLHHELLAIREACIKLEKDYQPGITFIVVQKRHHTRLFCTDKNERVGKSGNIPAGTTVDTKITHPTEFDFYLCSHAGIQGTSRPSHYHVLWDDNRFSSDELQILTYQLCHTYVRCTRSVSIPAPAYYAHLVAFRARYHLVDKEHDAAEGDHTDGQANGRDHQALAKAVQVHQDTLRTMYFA

In one test the target is AGO2 WT (phosphosite mutant background) (Homo sapiens, UniProt Q9UKV8 1-859, S387D;S824A;S828D;S831D;S834A). Kind of test: RNA Bind-n-Seq (nitrocellulose filter binding and sequencing); miR-122 guide loaded in AGO2; 60 min incubation; 30 mM Tris pH 8.0, 100 mM potassium acetate, 2 mM magnesium acetate, 0.5 mM TCEP, 0.005% NP-40, 0.01 mg/ml yeast tRNA; 3 nM AGO2-miR-122, 100 nM RNA library; 60; high values mean tight binding. The settings on record: protein: recombinant; tags: His6 (N-terminal, pFastBac HTA). Put shortly: (§1)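 His-tagged AGO2 was expressed in Sf9 insect cells by baculovirus, loaded with a synthetic guide RNA, and purified by Ni-NTA and a biotinylated capture oligo. Bound RNA was extracted, reverse-transcribed, barcode-amplified and Illumina-sequenced. Fold enrichment is each sequence's read fraction divided by its input-library read fraction.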
Sequence of AGO2 WT (phosphosite mutant background) (Q9UKV8 whole entry S387D/S824A/S828D/S831D/S834A): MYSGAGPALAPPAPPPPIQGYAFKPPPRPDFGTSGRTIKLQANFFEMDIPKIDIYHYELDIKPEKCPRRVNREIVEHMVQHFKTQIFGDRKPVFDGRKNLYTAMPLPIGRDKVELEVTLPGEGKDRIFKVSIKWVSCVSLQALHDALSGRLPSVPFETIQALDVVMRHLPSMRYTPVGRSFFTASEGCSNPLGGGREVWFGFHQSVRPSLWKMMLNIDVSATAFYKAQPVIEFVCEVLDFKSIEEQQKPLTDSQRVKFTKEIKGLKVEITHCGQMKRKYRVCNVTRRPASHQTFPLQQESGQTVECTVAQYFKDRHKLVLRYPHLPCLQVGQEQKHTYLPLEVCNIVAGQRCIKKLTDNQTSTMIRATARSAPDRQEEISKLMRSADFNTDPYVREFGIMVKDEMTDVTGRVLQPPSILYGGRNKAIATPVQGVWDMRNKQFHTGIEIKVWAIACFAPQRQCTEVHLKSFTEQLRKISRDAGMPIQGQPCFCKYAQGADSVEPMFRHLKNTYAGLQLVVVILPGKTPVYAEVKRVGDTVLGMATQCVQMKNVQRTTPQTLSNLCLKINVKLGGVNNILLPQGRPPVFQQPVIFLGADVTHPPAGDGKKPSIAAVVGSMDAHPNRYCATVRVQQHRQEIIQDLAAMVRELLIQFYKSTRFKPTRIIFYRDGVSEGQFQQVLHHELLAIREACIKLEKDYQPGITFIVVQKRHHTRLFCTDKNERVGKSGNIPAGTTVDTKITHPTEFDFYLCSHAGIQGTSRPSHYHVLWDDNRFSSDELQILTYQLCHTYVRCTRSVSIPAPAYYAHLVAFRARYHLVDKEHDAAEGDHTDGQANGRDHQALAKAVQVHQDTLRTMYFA
As to B1, the binding signal was 0.182 fold enrichment over input.
As for B2, the binding signal is 0.154 fold enrichment over input.
Consider B3, for which the binding signal was 0.18 fold enrichment over input.
Still for that read-out and setting: the value for B4 was 0.177 fold enrichment over input.
The same measure, in the same setting: to B5 belongs 0.136 fold enrichment over input.
For B6, the binding signal was 0.164 fold enrichment over input.
On to B7, for which the binding signal is 0.168 fold enrichment over input.
The same measure, in the same setting: the value for B8 was 0.165 fold enrichment over input; that for B9 was 0.235 fold enrichment over input; that for B10 was 0.165 fold enrichment over input.

A further test has as its target AGO2 L192P (Homo sapiens, UniProt Q9UKV8 1-859, L192P;S387D;S824A;S828D;S831D;S834A). Described as above. The settings on record: protein: recombinant; tags: His6 (N-terminal, pFastBac HTA). The method, boiled down: as §1
Turning to B1, the binding signal was 0.661 fold enrichment over input.
On the same count and under the same terms, to B2 belongs 0.641 fold enrichment over input; to B3, 0.545 fold enrichment over input.
Same read-out and setting: the value for B4 was 0.659 fold enrichment over input.
Consider B5, for which the binding signal was 0.646 fold enrichment over input.
On to B6, for which the binding signal was 0.6 fold enrichment over input.
Same read-out and setting: to B7 belongs 0.562 fold enrichment over input; to B8, 0.635 fold enrichment over input; to B9, 1.13 fold enrichment over input.
Still for that read-out and setting: to B10 belongs 0.769 fold enrichment over input.

Another test deals with AGO2 A367P (Homo sapiens, UniProt Q9UKV8 1-859, A367P;S387D;S824A;S828D;S831D;S834A). The test is described as above. The settings on record: protein: recombinant; tags: His6 (N-terminal, pFastBac HTA). Put shortly: as §1
Sequence of AGO2 A367P (Q9UKV8 whole entry A367P/S387D/S824A/S828D/S831D/S834A): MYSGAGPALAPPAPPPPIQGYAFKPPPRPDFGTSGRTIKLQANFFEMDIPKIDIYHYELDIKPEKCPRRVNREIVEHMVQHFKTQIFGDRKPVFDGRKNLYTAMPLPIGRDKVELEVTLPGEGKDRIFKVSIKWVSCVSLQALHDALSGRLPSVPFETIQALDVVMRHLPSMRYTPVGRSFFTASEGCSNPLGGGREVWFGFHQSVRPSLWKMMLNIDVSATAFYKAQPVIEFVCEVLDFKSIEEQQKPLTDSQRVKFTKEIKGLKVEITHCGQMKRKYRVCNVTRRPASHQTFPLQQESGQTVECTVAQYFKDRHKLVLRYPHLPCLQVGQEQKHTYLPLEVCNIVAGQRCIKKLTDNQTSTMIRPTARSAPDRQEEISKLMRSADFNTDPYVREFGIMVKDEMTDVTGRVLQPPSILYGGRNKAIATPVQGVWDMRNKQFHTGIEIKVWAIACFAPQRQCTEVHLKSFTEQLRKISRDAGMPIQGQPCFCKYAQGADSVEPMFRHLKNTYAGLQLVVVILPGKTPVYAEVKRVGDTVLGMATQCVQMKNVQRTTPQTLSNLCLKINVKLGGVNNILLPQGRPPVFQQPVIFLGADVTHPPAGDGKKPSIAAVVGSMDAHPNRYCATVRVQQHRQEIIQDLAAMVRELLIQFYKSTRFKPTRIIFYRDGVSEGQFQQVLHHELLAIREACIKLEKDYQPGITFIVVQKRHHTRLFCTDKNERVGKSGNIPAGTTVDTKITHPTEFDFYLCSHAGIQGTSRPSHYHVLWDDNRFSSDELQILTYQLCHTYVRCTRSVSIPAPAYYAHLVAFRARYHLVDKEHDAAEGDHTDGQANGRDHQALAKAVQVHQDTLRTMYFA
B1: the binding signal was 0.356 fold enrichment over input.
For the molecule B2, the binding signal is 0.325 fold enrichment over input.
As for B3, the binding signal was 0.446 fold enrichment over input.
Still for that read-out and setting: to B4 belongs 0.413 fold enrichment over input; to B5, 0.396 fold enrichment over input.
For B6, the binding signal is 0.263 fold enrichment over input.
The same measure, in the same setting: to B7 belongs 0.306 fold enrichment over input.
On the same count and under the same terms, the value for B8 was 0.396 fold enrichment over input.
Same read-out and setting: the value for B9 was 0.727 fold enrichment over input; that for B10 was 0.434 fold enrichment over input.

In another test the target is AGO2 T357M (Homo sapiens, UniProt Q9UKV8 1-859, T357M;S387D;S824A;S828D;S831D;S834A). Described as above. The settings on record: protein: recombinant; tags: His6 (N-terminal, pFastBac HTA). Put shortly:
as §1
For B1, the binding signal was 0.65 fold enrichment over input.
On the same count and under the same terms, the value for B2 was 0.628 fold enrichment over input.
Same read-out and setting: the value for B3 was 0.623 fold enrichment over input; that for B4 was 0.689 fold enrichment over input.
As for B5, the binding signal is 0.62 fold enrichment over input.
The same measure, in the same setting: the value for B6 was 0.699 fold enrichment over input; that for B7 was 0.561 fold enrichment over input.
On to B8, for which the binding signal is 0.657 fold enrichment over input.
Take B9: the binding signal is 0.709 fold enrichment over input.
Same read-out and setting: to B10 belongs 0.679 fold enrichment over input.

A further test addresses AGO2 F182del (Homo sapiens, UniProt Q9UKV8 1-859, S387D;S824A;S828D;S831D;S834A;del182-182). The test is described as above. The settings on record: protein: recombinant; tags: His6 (N-terminal, pFastBac HTA). Put shortly:
as §1
For the molecule B1, the binding signal is 1.01 fold enrichment over input.
Still for that read-out and setting: the value for B2 was 1.11 fold enrichment over input; that for B3 was 0.898 fold enrichment over input.
On the same count and under the same terms, to B4 belongs 1.38 fold enrichment over input; to B5, 1.33 fold enrichment over input; to B6, 0.666 fold enrichment over input.
Same read-out and setting: to B7 belongs 0.786 fold enrichment over input.
With B8, the binding signal was 1.42 fold enrichment over input.
For the molecule B9, the binding signal was 4.77 fold enrichment over input.
For the molecule B10, the binding signal is 1.83 fold enrichment over input.
